This passage reports Potency and max response results from PubChem BioAssay (NCATS).

Values joined by “and” are separate entries in the source; they are usually repeats but may differ in a detail not shown here. Equal values may be shown once. Records with an inconclusive call do not appear. Active and inactive are the calls of the source. The call rests on the fitted dose curve; in most records, active means well fitted inhibition curve with a large enough effect; inconclusive means small, poorly fitted or top-dose-only effect; inactive means flat fitted curve, though single readings scatter. Starred links: 1 amine or outer side, 2 acyl side, 3 side chain; linkers in the order of their positions; H or OH if unused. Positions of bridges follow the written chain, without caps; N, C: chain ends. Non-standard residues stand in square brackets, D forms with d. Residues, ends and D or L forms follow the SMILES beside them. Chains are numbered I, II in the order given. Actinocin(9to1) = Cc1c2oc3c(C)ccc(C(=O)[*:1])c3nc-2c(C(=O)[*:2])c(N)c1=O; NMeV = CN[CH](C(=O)O)C(C)C; Sar = CNCC(=O)O
On the % scale 0 is the no-effect control and ±100 the full control effect; potency means the concentration at half of the fitted maximal effect.

The test system of the assay is HaCat. Kind of assay: Cytotoxic Profiling of Annotated Libraries Using Quantitative High-Throughput Screening (AID 1296008). Further: nearly all actives have a fitted effect of over 60% in size. Conditions: Five cell lines viability, CellTiter-Glo ATP luminescence, 48-72 h; max response: active compounds read low. The method in brief: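 Cells exposed to compounds for 48 or 72 hr at 37 degrees Celsius. Viability read as ATP-coupled luminescence with CellTiter-Glo after 10 min at room temperature.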
In the case of `C[C@H](NC(=O)C(C#N)=Cc1cccc(Br)n1)c1ccccc1`, the Potency is 10500 nM (active).
For the compound `COc1cc([C@@H]2c3cc4c(cc3[C@@H](O[C@@H]3O[C@@H]5CO[C@@H](c6cccs6)O[C@@H]5[C@H](O)[C@@H]3O)[C@H]3COC(=O)[C@H]23)OCO4)cc(OC)c1O`, the Potency is 590 nM (active).
On the same count and under the same terms, the value for `C=CCNC1=C2C[C@@H](C)C[C@H](OC)[C@@H](O)[C@@H](C)C=C(C)[C@H](OC(N)=O)[C@@H](OC)C=CC=C(C)C(=O)NC(=CC1=O)C2=O` was 590 nM (active).
Turning to `CCOC(=O)N1CCN([N+]([O-])=NOc2ccc([N+](=O)[O-])cc2[N+](=O)[O-])CC1`, the max response is 3.57% (inactive).
For the compound `COc1cccc2c1C(=O)c1c(O)c3c(c(O)c1C2=O)C[C@@](O)(C(C)=O)C[C@H]3O[C@H]1C[C@H](N)[C@H](O)[C@H](C)O1`, the Potency is 418 nM (active).
On to `C=CC1=C(C(=O)O)N2C(=O)[C@@H](NC(=O)C(=NO)c3csc(N)n3)[C@H]2SC1`, for which the max response is 4.35% (inactive).
Same read-out and setting: under `O=C(O)CCCCCC(=O)NN=C1CCCC1` stands 0.832% (inactive).
As to `Cc1ncc(-c2ccnc(Nc3ccc(S(C)(=O)=O)cc3)n2)n1C(C)C`, the Potency was 8.33 µM (active) and 5.8 µM (active).
For the compound `CC[C@H]1OC(=O)[C@H](C)[C@@H](O[C@H]2C[C@@](C)(OC)[C@@H](O)[C@H](C)O2)[C@H](C)[C@@H](O[C@@H]2O[C@H](C)C[C@H](N(C)C)[C@@H]2O)[C@](C)(OC)C[C@@H](C)C(=O)[C@H](C)[C@@H](O)[C@]1(C)O`, the max response is 3.25% (inactive).
For `C=C(C)[C@@H]1CC[C@]2(C(=O)O)CC[C@]3(C)[C@H](CC[C@@H]4[C@@]5(C)CC[C@H](O)C(C)(C)[C@@H]5CC[C@]43C)[C@@H]12`, the max response was 1.59% (inactive).
Turning to `O=C(C=CC#Cc1cccc(NS(=O)(=O)c2ccccc2)c1)NO`, the Potency is 11800 nM (active).
For `COC(=O)[C@H](CCCN=C(N)N)NS(=O)(=O)c1ccc(C)cc1`, the max response was 0.0008% (inactive).
As for `Cc1c2oc3c(C)ccc(C(=O)NC4C(=O)NC(C(C)C)C(=O)N5CCCC5C(=O)N(C)CC(=O)N(C)C(C(C)C)C(=O)OC4C)c3nc-2c(C(=O)NC2C(=O)NC(C(C)C)C(=O)N3CCCC3C(=O)N(C)CC(=O)N(C)C(C(C)C)C(=O)OC2C)c(N)c1=O` (stereo unspecified) (I: TVP[Sar][NMeV] / II: TVP[Sar][NMeV]; ester I:1-I:C, II:1-II:C; linker I:N-II:N via Actinocin(9to1); configuration not given here), the max response is -104% (inactive).
With `CC(=O)OC[C@@H]1O[C@@H](n2ccc(=O)[nH]c2=O)[C@H](OC(C)=O)[C@H]1OC(C)=O`, the max response is -10.5% (inactive).
Turning to `NC(=O)Nc1cc(-c2ccc(CN3CCOCC3)cc2)sc1C(N)=O`, the Potency is 332 nM (active).
For the compound `CC(=O)OCC(=O)[C@@]12N=C(C)O[C@H]1C[C@H]1[C@@H]3CCC4=CC(=O)C=C[C@]4(C)[C@@H]3[C@@H](O)C[C@@]12C`, the max response is -2.39% (inactive).
